Screening results (PubChem)
Compounds with a hit are over-represented: about 9.4% of the library has one in this group of screens.
Pf growth 48h: inhibits P. falciparum growth in the first generation, 48 h; 310,000 compounds, 5.9% hits; Potency, µM (series often up to 28.7 µM), without a hit: at the highest dose activity change, negative = inhibition, actives largely listed as inhibitors; AID 504832; P. falciparum luciferase growth in erythrocytes, 48 h; note: % is set by controls: 0 for no effect and ±100 for the full control effect
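Luminescence readout; reporter = integrated firefly luciferase in P. falciparum. RBC culture at 2% hematocrit, 0.1% parasitemia final, 37 C/5% CO2; decreased signal taken as growth inhibition.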
AMA1-RON2 inh: inhibitors of Plasmodium falciparum AMA1-RON2 interaction; AlphaScreen AMA1-biotinylated RON2 peptide binding; Potency, µM (doses to about 58.2 µM), for the others: at the top dose activity change, negative = inhibition, actives largely listed as inhibitors; 360,000 compounds, 0.2% hits;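 note: 0% = vehicle wells and -100% = peptide control; nearly all actives have a fitted effect of over 45% in size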
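AMA1 (3D7) with his tag at 25 nM final met compounds first, then biotinylated RON2 peptide at 25 nM; detection used donor plus acceptor beads, 10 µg/mL apiece, read by AlphaScreen after 30 min at room temperature.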
SARS PLpro yeast: inhibitors of SARS-CoV papain-like protease in yeast; S. cerevisiae expressing SARS-CoV PLpro, growth rescue; 330,000 compounds, 0.19% hits; Potency, µM (titrated, usually from 32.9 µM), for inactives: at the highest dose activity, positive = growth rescue, most hits filed as activators; calls by dose curve; note: 0% is about no effect; nearly all actives have a fitted effect of over 55% in size
Pf growth 96h: P. falciparum growth inhibition at 96 hours; Potency, µM (top dose mostly 28.7 µM), for the others: top-dose activity change, negative = inhibition, usual class: inhibitors; 320,000 compounds, 6.9% hits; P. falciparum luciferase reporter growth, 96 h; note: % is set by controls: 0 for no effect and ±100 for the full control effect
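Two-generation exposure (96 h) targets delayed-death phenotype. Reporter parasites carrying integrated firefly luciferase, in red cells at 2% hematocrit and 0.05% parasitemia final, kept at 37 C, 5% CO2; luminescence loss indicates inhibition.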
Starred values were filed as active, the others as inactive; ? = inconclusive; . = no result given; [ ] = remark or other dose. Unless noted, calls come from the whole dose curve; as a rule, active = well fitted curve in the direction sought with a large enough effect; inconclusive = small, poorly fitted or top-dose-only effect, or another doubt; inactive = no such curve, though single readings can be large; an effect the other way counts as inactive or inconclusive. Potency is the fitted concentration of half-maximal effect.

SMILES	Pf growth 48h	AMA1-RON2 inh	SARS PLpro yeast	Pf growth 96h
COc1ccc(OCC(=O)Nc2ccc(N3CCOCC3)c(Cl)c2)cc1	?	-9.2%	-7.5%	.
COc1ccc(N2CCCn3c2nc2c3c(=O)n(Cc3ccccc3F)c(=O)n2C)cc1	-19.0%	.	-10.1%	?
Cn1c(=O)c2c(nc(NCCc3ccccc3)n2CC(=O)NCCc2ccccc2)n(C)c1=O	-10.2%	3.2%	-5.4%	13.1µM*
CC1(C)C2CCC(C2)C1(C)NC(=O)CNCc1cccs1 (centres undefined)	-7.5%	?	-1.0%	1.6%
COc1cc2cnc(-c3ccccc3)c(-c3cccc(C(F)(F)F)c3)c2cc1OC	?	-9.1%	-27.6%	?
COc1ccc(-c2cc(-c3ccccc3)c(C#N)c(SCC(=O)Nc3ncc(C)s3)n2)cc1	13.1µM*	10.2%	?	-12.6%
COc1ccc(Cl)cc1NC(=O)CNc1ccccc1CN(C)C1CCCCC1	?	-27.3%	0.0%	?
O=C(CSc1ncccn1)N1CCN(C(c2ccccc2)c2ccccc2)CC1	.	-11.3%	3.9%	?
O=C1c2cccc(NCCNCCO)c2C(=O)c2cccc(NCCNCCO)c21	.	44.7µM*	.	.
CCCC1(C)Nc2ccccc2-c2nc3ccccc3n21 (centres undefined)	?	11.8%	-20.1%	2.08µM*
CC(C)(C)c1ccc(OCC(O)CN(CCO)CC(O)Cn2ccc3ccccc32)cc1 (centres undefined)	11.7µM*	-1.8%	-18.2%	?
O=C(NC1CC1)C1=C[C@@H](c2csc3ccccc23)C[C@@H](OCCCCO)O1	10.4µM*	-1.1%	-5.8%	13.1µM*
O=C(Cc1cccs1)NNC(=O)C12CC3CC(CC(C3)C1)C2	10.4µM*	6.4%	1.7%	-1.8%
Cc1cc(OCC(=O)NCCc2cccc(F)c2)c2c(C)cc(=O)oc2c1	?	17.8%	-0.1%	?
CC(C)(C)C(=O)C(Oc1ccc(Cl)cc1)n1ccnc1 (centres undefined)	-6.9%	.	.	12µM*
Cc1ccc(N2CC(C(=O)Nc3ccc(N(C)C)cc3)CC2=O)cc1C (centres undefined)	5.4%	2.7%	-5.4%	8.28µM*
CSc1ccc(C2C(C#N)=C(N)N(c3ccccc3)C3=C2C(=O)CCC3)cc1 (centres undefined)	13.1µM*	13.1%	0.8%	0.0%
O=C(NC(=S)Nc1cc(Cl)ccc1O)c1cccc(Br)c1	?	84.2%	-0.1%	3.29µM*
Cc1cccc(Cc2c(C)nc3c(C(=O)NCc4ccco4)cnn3c2C)c1	?	-28.8%	-3.5%	0.0%
CC(=O)Nc1ccc(NC(=O)c2csc([C@@H]3O[C@H](CO)[C@H](O)[C@H](O)[C@H]3O)n2)cc1	.	-4.8%	.	.
Cc1ccc(NC2=CC(=O)C(=O)c3ccccc32)cc1	0.522µM*	-19.3%	-54.3%	0.828µM*
COCCn1c(SCCCC(=O)c2ccc(Br)cc2)nnc1-c1ccncc1	.	19.9%	-8.1%	13.1µM*
O=C(N/N=C/c1ccccn1)c1ccc(NC(=O)c2ccc(F)cc2)cc1	?	60.6%	3.1%	-25.9%
O=C(O)C(CCc1ccccc1)N1C(=O)c2ccccc2C1=O (centres undefined)	.	11.7%	.	.
CCCOP(=O)(c1ccccc1)c1ccccc1	-18.6%	-10.1%	-13.2%	14.5%
SMILES	Pf growth 48h	AMA1-RON2 inh	SARS PLpro yeast	Pf growth 96h
CCOC(=O)c1ccc(Nc2cc(C)nc(-c3ccccc3)n2)cc1	10.4µM*	0.7%	-2.3%	51.3%
O=C(NCc1nc2ccccc2[nH]1)C1=C[C@@H](c2csc3ccccc23)C[C@@H](OCCCCO)O1	2.62µM*	67.9%	1.3%	2.08µM*
O=S(=O)(Nc1cc(Sc2cccc3cccnc23)c(O)c2ccccc12)c1ccc(F)cc1	2.62µM*	-12.8%	-6.0%	7.5%
CCCCc1ccc(NC=C2C(=O)OC3(CCCCC3)OC2=O)cc1	5.9%	32.0%	15.2%	.
CCN1CCN(C(=O)CN(CC)S(=O)(=O)c2ccc(F)cc2)CC1	-6.7%	14.8%	-4.3%	3.29µM*
CCOC(=O)Cc1csc(NC(=O)c2ccc(S(=O)(=O)N(CCOC)CCOC)cc2)n1	2.8%	7.7%	-9.4%	12.0%
CCOC(=O)c1[nH]c2c(c1C)C(=O)CC(c1ccco1)C2 (centres undefined)	13.1µM*	0.0%	-7.0%	13.9%
COc1ccc(NC(=O)CNCc2ccc(Cl)cc2)cc1S(=O)(=O)N1CCOCC1	.	-8.6%	-1.6%	.
CC(=O)Nc1ccc(NC(=O)C(C)OC(=O)C2(c3ccc(Cl)cc3)CCCC2)cc1 (centres undefined)	9.28µM*	-3.8%	3.5%	11.7µM*
O=C(NCC1CC1(Cl)Cl)Nc1ccc(Cl)c(Cl)c1 (centres undefined)	?	9.0%	-23.8%	?
O=C1C2C3C=CC(CC3)C2C(=O)N1/N=C/c1ccccc1O (centres undefined)	22.4%	99.4%	5.62µM*	30.4%
CCOC(=O)N1CCN(C(=O)CN(C2CCCCC2)S(=O)(=O)c2c(C)cc(C)cc2C)CC1	.	10.5%	-5.2%	10.4µM*
COc1ccc(N2C(N)=C(C#N)C(c3ccsc3)C3=C2CCCC3=O)c(OC)c1 (centres undefined)	?	86.3%	8.4%	3.7µM*
COc1cc(NC(=O)[C@H]2CCCN2S(=O)(=O)c2cccc3cccnc23)cc(OC)c1OC	?	6.0%	2.5%	?
N#Cc1c(/N=C/c2ccccc2)oc(-c2ccccc2)c1-c1ccccc1	?	-9.6%	6.3%	-17.6%
COC(=O)c1cc2sccc2n1Cc1nc(-c2cccc(Cl)c2)oc1C	.	-0.6%	-2.5%	9.28µM*
O=C(CNCc1cccs1)NC12CC3CC(CC(C3)C1)C2	9.7%	5.8%	-9.4%	5.86µM*
C/C(=N\NC(=S)NCC(C)(C)C)c1cc(F)cc(F)c1O	0.294µM*	18.3%	-1.6%	?
Cc1cccc(OCC(=O)Nc2ccc(N3CCN(C(=O)c4ccco4)CC3)cc2)c1	9.28µM*	-8.4%	2.5%	4.0%
Cc1ccc(NC(=O)c2cc3cccc([N+](=O)[O-])c3[nH]2)cc1	11.9%	-3.2%	-2.1%	-64.6%
CCC(C)NC(=O)Nc1ccc2c(c1)N(C)C(=O)c1ccccc1S2 (centres undefined)	.	21.8%	-6.2%	.
CC[C@@H]1CCC[C@@H](O)[C@@H](C)C(=O)O[C@H](C)[C@@H](C)C/C=C(C)/C(OC)=C\C(=O)N(C)C([C@@H](C)CC)C(=O)N(C)[C@@H](C(C)C)C(=O)N(C)[C@@H](COC)C(=O)N2CCC[C@H]2C(=O)N(C)[C@@H](C(C)C)C(=O)N2CCC[C@H]2C(=O)O1 (some centres undefined)	.	5.8%	.	.
CC(C(=O)Nc1ccccc1Cl)c1ccc([N+](=O)[O-])cc1 (centres undefined)	?	-13.1%	-0.8%	19.8%[5.75 µM]
COc1ccc(NC(=O)Cc2c(Sc3ccccc3)c3ccccc3n2C)cc1	?	-0.6%	4.3%	?
CCOC(=O)c1c(N)sc(C(=O)N2CCCC(C(N)=O)C2)c1C (centres undefined)	.	-0.9%	.	.
N#Cc1c(/N=C/c2ccco2)oc(-c2ccccc2)c1-c1ccccc1	16.5µM*	-12.3%	0.0%	26.9%
O=C(O)CCC(=O)Nc1ccc(S(=O)(=O)Nc2nccs2)cc1	-21.8%	6.0%	6.2%	-22.4%
C/C(Cl)=C\Cn1c(NCCc2ccccc2)nc2c1c(=O)n(C)c(=O)n2C	9.28µM*	4.4%	1.8%	40.1%
O=C(O)CSc1cc(NS(=O)(=O)c2ccc(Cl)cc2)c2ccccc2c1O	?	-22.3%	-12.0%	?
